# PubChem BioAssay (EPA / NIEHS)
# Active and inactive are the calls of the source. The calls were made as follows: active = hit-call score of the fitted dose curve at least 0.9, where 1 is the maximum; inactive = score below 0.9.
# Read-out: JUN Transcription Factor, JUN (gene 3725)
# Assay: LTEA_HepaRG_JUN: Life Technologies and Expression Analysis (LTEA) Assay for JUN Transcription Factor using HepaRG (AID 2283513)
# Settings: mRNA level, 48 h; actives raise or lower the signal
# Method in brief: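 mRNA measured by TaqMan qRT-PCR after 48 h chemical exposure of HepaRG cultures; normalization to three housekeeping genes. Duplicate eight-point half-log curves from 100 uM in 0.5% DMSO; gain or loss fitted against DMSO baseline.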
SMILES,outcome,AC50
CC(C)COC(=O)CCCCC(=O)OCC(C)C,inactive,
CC(C)NCC(O)c1ccc(O)c(O)c1 (stereo unspecified),inactive,
CCCCCCCCCC[N+](C)(C)[O-],inactive,
c1ccc2occc2c1,inactive,
COc1ccc(C(=O)Nc2nc3ccccc3c(NCc3ccccc3)c2C#N)cc1,inactive,
NC=O,inactive,
CCN(CC)CCOc1ccc(C(=C(Cl)c2ccccc2)c2ccccc2)cc1,,66.2 µM (active)
NCCOCCOCCN,inactive,
N[C@@H](Cc1c[nH]c2ccccc12)C(=O)O,inactive,
CSc1ccc(Oc2ccc(S(N)(=O)=O)cc2CN(C)C)cc1C,inactive,
CCc1nc(N)nc(N)c1-c1ccc(Cl)cc1,inactive,
O=C(Oc1ccccc1)c1cccc(C(=O)Oc2ccccc2)c1,inactive,
CC(=O)CC(c1ccccc1)c1c(O)c2ccccc2oc1=O (stereo unspecified),inactive,
C#CC(O)C(CC)CCCC (stereo unspecified),inactive,
CCCCC(CC)COP(=O)(OCC(CC)CCCC)OCC(CC)CCCC (stereo unspecified),inactive,
CCC(C)N(C)C(=O)c1cc2ccccc2c(-c2ccccc2Cl)n1 (stereo unspecified),inactive,
